ADAM17 inh: ADAM17 inhibitors, primary screen, biochemical, QFRET | Disintegrin and metalloproteinase domain-containing protein 17 (Homo sapiens), P78536 | inhibition, % at 6.95 µM | AID 720648, 2013 | recombinant ADAM17, EDANS/DABCYL FRET peptide cleavage | hit rate 0.83% among 370,000;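 active = inhibition above the mean of compounds lying between control limits plus 3 SD, set per campaign, cut at about 8.5% in these data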;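 also: 0% = DMSO-only wells as the low control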
proKLK7 act: proKLK7 zymogen activators, primary screen, biochemical, fluorescence intensity | Kallikrein-7 (Homo sapiens), P49862 | purified proKLK7, EDANS-DABCYL substrate fluorescence; 100% is mature enzyme control, 0% vehicle | activation, % at 7 µM | hit rate 0.9% among 370,000;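 active = activation above the mean of all tested compounds plus 3 SD, computed per campaign excluding outliers beyond control limits, cut at about 13% in these data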
Target sequence (P49862 whole entry, looked up): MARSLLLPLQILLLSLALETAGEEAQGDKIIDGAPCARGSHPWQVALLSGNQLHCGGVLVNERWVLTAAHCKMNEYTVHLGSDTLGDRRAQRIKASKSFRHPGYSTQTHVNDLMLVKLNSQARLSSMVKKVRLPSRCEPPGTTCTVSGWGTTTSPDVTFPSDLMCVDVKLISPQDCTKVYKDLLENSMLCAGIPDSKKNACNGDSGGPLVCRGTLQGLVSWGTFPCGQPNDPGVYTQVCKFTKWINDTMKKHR
AHR act: AHR activators, primary screen, cell-based, luminescence, luciferase reporter, human. AHR-responsive luciferase reporter cells. activation, % at 5 µM. hit rate 2.5% among 320,000. AID 2796, 2010; in the data active = activation above about 47%;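 also: 0% = vehicle wells and 100% = reference agonist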
rCAG binder: binders of r(CAG) RNA repeats, primary screen, biochemical, fluorescence; r(CAG) RNA repeat, TO-PRO-1 dye displacement fluorescence; inhibition, % at 3 µM; hit rate 1.3% among 370,000; AID 651821, 2012;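 active = inhibition above the plate cutoff, the mean of all test compounds on that plate plus 3 SD, cut at about 35% in these data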;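 also: 0% = DMSO alone and 100% = 100 µM mitoxantrone as full dye displacement; higher means more dye released from RNA so lower well fluorescence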
NR3A LBD binder: binders of NR3A ligand-binding domain, primary screen, biophysical, differential scanning fluorimetry, uHTS; NR3A LBD differential scanning fluorimetry, Tm shift; 0% = protein alone, 100% = glycine-bound protein; Tm shift relative to glycine control, % at 25 µM; hit rate 2.5% among 340,000;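 active = melting temperature shift of at least 10% of the positive control shift, at one fixed dose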
ADAM10 inh: human ADAM10 inhibitors, primary screen, biochemical, QFRET, HTS; inhibition, % at 7 µM; Disintegrin and metalloproteinase domain-containing protein 10 (Homo sapiens), O14672; recombinant ADAM10, EDANS/DABCYL FRET peptide cleavage, 3 h; hit rate 0.62% among 370,000; AID 720582, 2013;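 active = inhibition above a per-campaign cutoff equal to the mean of compounds falling between control-based bounds plus 3 SD, cut at about 20% in these data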;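 also: 0% = DMSO wells while the 100% control is not disclosed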
rCAG bind conf: small molecules binding CAG repeat RNA – biochemical, fluorescence, confirmation; shares compounds with rCAG binder; r(CAG) RNA repeat, TO-PRO-1 dye displacement fluorescence; AID 652065, 2013; hit rate 70% among 4,300; inhibition, % at 3 µM;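 active = inhibition above a per-plate cutoff, the mean inhibition of sample wells plus 3 SD, cut at about 35% in these data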;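 also: loss of TO-PRO-1 fluorescence as compound displaces dye from 1x1 AA loop RNA; 0% = DMSO only wells and 100% = 100 µM mitoxantrone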
dCAG dye counter: displacement of TO-PRO-1 from CAG DNA duplex, counter-screen for rCAG RNA repeat binder project, biochemical, fluorescence, TO-PRO-1 dye, d(CAG) DNA oligo; shares compounds with rCAG binder; d(CAG) DNA oligo TO-PRO-1 dye displacement; inhibition, % at 3 µM; hit rate 94% among 4,300; AID 652068, 2013;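 active = inhibition above its plate's cutoff, the mean test-well inhibition plus 3 SD, cut at about 4.8% in these data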;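 also: 0% = DNA dye mix with DMSO and 100% = 100 µM mitoxantrone; hits displace the dye from DNA and so lower well fluorescence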
dCAG dye DR: inhibitors of DNA CAG/GTC TO-PRO-1 complex, dose response, counter-screen for rCAG RNA repeat binder project, biochemical, fluorescence, TO-PRO-1 dye. shares compounds with rCAG binder. hit rate 20% among 250. IC50, µM. DNA CAG/GTC duplex TO-PRO-1 dye displacement fluorescence; in the data active = IC50 below about 10 µM
* = called active by the depositor; i = inactive; / = no result shown. The list is not random: actives were taken first. Their share in the collection is about 7%.

SMILES | ADAM17 inh | proKLK7 act | AHR act | rCAG binder | NR3A LBD binder | ADAM10 inh | rCAG bind conf | dCAG dye counter | others
Cc1ccc(N=C2NC(=O)/C(=C/C=C/c3ccco3)S2)cc1 | -4 | -1 | 11 | 59* | 2 | -9 | 54* | 26*
O=C1NN(c2cccc(Br)c2)C(=O)/C1=C\c1ccc(O)cc1 | 3 | 0 | 0 | 72* | 15* | 9 | 27 | 11*
Cc1nc2ccc([N+](=O)[O-])cc2c(=O)n1Cc1ccccc1Br | -4 | 0 | 2 | 3 | 1 | 6 | / | /
COc1ccc2c(c1)CN1C(=O)N(Cc3ccc(F)cc3)S(=O)(=O)CC21 (stereo not given) | 4 | 1 | / | 3 | / | -2 | / | /
N#Cc1sc2nccc(Nc3ccccc3)c2c1N | -18 | 1 | 1 | 38* | 1 | -46 | 2 | 0
CCCCc1nnn2c1C1c3cc(Br)ccc3CCN1C(=O)C2 (stereo not given) | 0 | 0 | / | 0 | / | -1 | / | /
Cc1ccc(-c2cc(C(F)(F)F)c(C#N)c(SCC(=O)O)n2)cc1 | -2 | -1 | 22 | 48* | 1 | -5 | 24 | 5.0*
O=C(N/N=C/c1ccc[nH]1)c1sc2ccccc2c1Cl | 2 | -1 | 27 | 7 | 3 | 1 | / | /
Cc1cccc(-n2c(O)c(C=Nc3ccccc3-c3n[nH]c(=S)[nH]c3=O)c3ccccc3c2=O)n1 | -89 | 11 | 3 | 46* | -2 | -219 | 44* | 13*
Cc1sc(-n2c(C)cc(/C=C3\SC(=S)NC3=O)c2C)c(C#N)c1C | 1 | 0 | 2 | 69* | -25 | 6 | 76* | 35*
CCCC(C(=O)O)N1C(=O)/C(=C2\C(=O)N(C)c3ccccc32)SC1=S (stereo not given) | -4 | 1 | 12 | 56* | 27* | -8 | 63* | 26*
Cc1cccc2sc(NC(=O)c3ccc(NS(=O)(=O)c4cccs4)cc3)nc12 | -21 | -1 | 11 | 80* | 36* | -56 | 76* | 40*
CC(=O)c1ccc(NC(=O)CSc2ccsc2[N+](=O)[O-])cc1 | 0 | 0 | / | 35* | 12* | -1 | 20 | 14*
COc1cc(/C=C(\C(=O)O)c2ccc(S(=O)(=O)N3CCCC3)s2)ccc1OCCC(C)C | -22 | -3 | / | 72* | 0 | -66 | 57* | 20*
COc1cc(/C=C2\CC/C(=C\c3ccc(OCCO)c(OC)c3)C2=O)ccc1OCCO | 0 | -1 | 5 | -3 | -6 | 5 | / | /
COc1cc(/C=C(\C#N)C(=O)NC(C)C)ccc1OCc1ccc(C(=O)O)cc1 | -4 | 0 | -1 | 11 | 1 | -12 | / | /
O=C(NCc1ccccc1)[C@@H]1CCCN1C(=O)[C@H]1CCCN1C(=O)c1ccc(F)c(F)c1 | -3 | 1 | / | 0 | / | -8 | / | /
COc1cccc(NC(=O)C/C(C)=N/NC(=O)c2ccccc2Cl)c1 | -2 | 0 | 2 | -2 | 1 | -8 | / | /
Cc1ccc(S(=O)(=O)N2[C@@H](c3ccc(Br)cc3)C(C(=O)O)=CC[C@H]2c2ccc3c(c2)OCO3)cc1 | -4 | 0 | -1 | 67* | 2 | -3 | 60* | 23*
Cc1ccc(/C=N/Nc2cccc(C(=O)O)c2)s1 | -3 | 1 | -3 | 36* | 0 | 9 | 19 | 4.8*
O=c1[nH]c(CN2CCN(c3ccccc3Cl)CC2)nc2ccsc12 | -4 | -1 | 1 | -4 | 0 | -5 | / | /
O=C(O)c1ccccc1Nc1cccc(OCc2ccc3ccccc3n2)c1 | -3 | 0 | 9 | 70* | -19 | 5 | 71* | 31* | dCAG dye DR=i
CCCCN1CCN(C2=Nc3ccccc3Sc3ccccc32)CC1 | 4 | 0 | / | 0 | / | 10 | / | /
COC(=O)C1=C(C)N(Cc2ccc(Cl)cc2)C(=S)NC1c1ccc(Cl)cc1 (stereo not given) | 0 | 0 | / | 5 | / | 5 | / | /
CC1=C(C(=O)Nc2ccccc2)C(c2ccc(Cl)cc2)n2c(s/c(=C/c3cccc(OCC(=O)O)c3)c2=O)=N1 (stereo not given) | 1 | -22 | 5 | 67* | -4 | 6 | 87* | 63*
SMILES | ADAM17 inh | proKLK7 act | AHR act | rCAG binder | NR3A LBD binder | ADAM10 inh | rCAG bind conf | dCAG dye counter | others
Cc1c([N+](=O)[O-])cc(S(=O)(=O)Nc2ccc(-c3ccc(N4CCCC4)nn3)cc2)cc1[N+](=O)[O-] | 1 | 0 | 2 | 56* | 3 | -20 | 65* | 28*
Cc1ccc(F)c(S(=O)(=O)NC(=O)C2(C)CCN2C(=O)Cc2ccc(-c3ccccc3)cc2)c1 (stereo not given) | 1 | 0 | / | 60* | / | -7 | 55* | 18*
O=C(c1cnc2n(c1=O)CCS2)N1CCN(C(c2ccccc2)c2ccc(Cl)cc2)CC1 (stereo not given) | / | / | 2 | / | -5 | / | / | /
Cc1ccccc1C(=O)N1CCC(Oc2cccnc2)CC1 | -4 | 0 | / | 0 | / | -5 | / | /
CCOC(=O)C1=C(O)/C(=C/c2ccc(CNC(=O)C(=O)Nc3ccc(C)cc3)o2)N=C1C | 1 | 1 | 4 | 49* | -2 | -5 | 23 | 11*
COc1ccccc1CNC(=O)CCNS(=O)(=O)/C=C/c1ccc(C)cc1 | -8 | 1 | 0 | 5 | 0 | -5 | / | /
O=C(O)c1ccc2c(c1)C(=O)N(CCCCCCCN1C(=O)c3ccc(C(=O)O)cc3C1=O)C2=O | 4 | 0 | 4 | 37* | 2 | 6 | 23 | 4
COc1ccc(Br)c2oc(S)cc(=O)c12 | -1 | 0 | 1 | 41* | -3 | 0 | 25 | 7.6*
O=C(Nc1ccc2nsnc2c1)C1CC1 | -90 | 8 | -2 | -1 | -1 | -292 | / | /
N#Cc1c(C(F)(F)F)cc(-c2cccs2)nc1SCC(=O)O | -15 | 1 | 1 | 6 | 3 | -28 | / | /
